High-throughput results: PubChem BioAssay, several laboratories
The list is not random: actives were taken first. Their share in the collection is about 3.1%.
ABHD5 PLIN5 PPI = ABHD5-PLIN5 interaction inhibitors, primary screen, cell lysate, split luciferase complementation, luminescence | Perilipin-5 (Homo sapiens) + 1-acylglycerol-3-phosphate O-acyltransferase ABHD5 (Homo … | Split G. princeps luciferase complementation, 4 h | inhibition, % at 4 µM | actives 0.78% (n = 360,000);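 active means inhibition above the mean inhibition across every tested compound plus 3 SD, cut at about 22% in these data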
MITF TRPM1 inh = inhibitors of MITF-dependent TRPM1 promoter reporter, primary screen, cell-based, SK-MEL-5, single point, luciferase | SK-MEL-5 TRPM1 promoter luciferase, 24 h | inhibition, % at 12.5 µM | actives 0.83% (n = 330,000) | AID 488899, 2010;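 active means mean inhibition across replicates of 60% or more, whatever share of single replicates reaches that level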
CF NFkB inh = inhibitors of PAF-induced NF-kB signaling, primary screen, cell-based, GFP fluorescence, uHTS; KKLEB NF-kB-GFP reporter, GFP fluorescence overnight; inhibition, % at 5 µM; actives 0.86% (n = 360,000);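 active means at least 50% inhibition at 5 µM, scaled per plate between neutral and stimulator controls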;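 further: PAF is a Pseudomonas aeruginosa culture filtrate used as stimulus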
KKLEB tox = cytotoxicity in KKLEB CF airway cells, primary screen, cytotoxicity control for CF NF-kB inhibitor project, cell-based, uHTS, fluorescence assay plates; KKLEB CF airway cells viability, ATPlite luminescence, overnight; hits give low values; cells stimulated with P. aeruginosa culture filtrate; activity change (cytotoxicity), % at 5 µM; actives 0.36% (n = 360,000); AID 602141, 2011;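 active means corrected activity change at or below -50% at 5 µM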
Peg3 prom inh-1 = Peg3 promoter-driven luciferase inhibitors, primary screen, cell-based, HeLa, luciferase luminescence | inhibition, % at 20 µM | HeLa PEG-Prom luciferase reporter, overnight | actives 1.7% (n = 360,000);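 active means inhibition of at least 50% at 20 µM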
HIF-2a block = HIF-2a reporter inhibitors, primary screen, luminescence, 786-0 RCC cells; 786-0 RCC cells HIF-2a reporter, luciferase luminescence, overnight; actives 0.72% (n = 360,000); inhibition, % at 18.8 µM; AID 624352, 2012;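 active means inhibition of the luminescence signal of 40% or more relative to plate controls, in a single-dose primary screen at 18.75 µM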
Peg3 prom inh-2 = Peg3 promoter reporter inhibitors, retest, confirmation, cell-based, HeLa, luciferase reporter, single concentration. shares compounds with Peg3 prom inh-1. HeLa PEG-Prom luciferase reporter, luminescence, overnight. inhibition, % at 20 µM. actives 84% (n = 1,300);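 active means at 20 µM dose, 40% or more inhibition averaged across four replicates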
Mdm2-MdmX confirm = retested Mdm2-MdmX interaction blockers, confirmation, cell-based, luminescence, single concentration, set 2. shares compounds with HIF-2a block. SaOS-2 split-luciferase Mdm2/MdmX complementation. inhibition, % at 8 µM. actives 99% (n = 740). AID 504601, 2011;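 active means mean inhibition of the luminescence signal across two replicates at or above 26 percent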
HIF-2a inh conf = HIF-2a reporter inhibitor retest, confirmation, luminescence, 786-0 RCC cells | shares compounds with HIF-2a block | HIF-2a luciferase reporter luminescence, overnight | actives 56% (n = 1,800) | inhibition, % at 18.8 µM;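 active means mean inhibition across four replicates of at least 40 percent at the single tested concentration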
HIF-1a cs = HIF-1a luciferase reporter signal reduction – MiaPaCa-2 cells, single concentration, counter-screen for HIF-2a inhibitor project, confirmation; shares compounds with HIF-2a block; MiaPaCa-2 HIF-1a luciferase reporter, desferoxamine, overnight; inhibition, % at 18.8 µM; actives 72% (n = 1,800); AID 651589, 2012;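 active means mean inhibition of the reporter signal across four replicates at the single tested dose of 50% or more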
Each line names hits and unclear results; the compound was inactive in the other large screens (follow-up assays come after a bar, where shown).

C=CCn1c(C)cc(C(=O)COc2ccc(C)nc2[N+](=O)[O-])c1C	Peg3 prom inh-1 61.0, HIF-2a block 68.2 | Peg3 prom inh-2 69.1 | HIF-2a inh conf 67.8 | HIF-1a cs 89.0
Cc1ccc(C(=O)CN2C(=O)c3ccccc3S2(=O)=O)cc1	MITF TRPM1 inh 68.8, Peg3 prom inh-1 80.5, HIF-2a block 86.9 | Peg3 prom inh-2 78.8 | HIF-2a inh conf 87.2 | HIF-1a cs 81.7
CC(C)(C)c1ccc(/C=N/Nc2ccc(C(=O)O)cc2)cc1	MITF TRPM1 inh 89.4, Peg3 prom inh-1 80.1, HIF-2a block 74.2 | Peg3 prom inh-2 72.8 | HIF-2a inh conf 76.4 | HIF-1a cs inactive
CCCCC(=O)NC(c1ccccc1)c1ccc2cccnc2c1O (stereo not given)	MITF TRPM1 inh 64.9, Peg3 prom inh-1 55.3 | Peg3 prom inh-2 87.9 | Mdm2-MdmX confirm 86.6
O=C(CCCN1C(=O)/C(=C/c2cccc(Br)c2)SC1=S)Nc1cccnc1	Peg3 prom inh-1 76, HIF-2a block 49 | Peg3 prom inh-2 96
CCCC(=O)NC(c1ccccc1)c1ccc2cccnc2c1O (stereo not given)	MITF TRPM1 inh 64.8, Peg3 prom inh-1 53.5 | Peg3 prom inh-2 63.2 | Mdm2-MdmX confirm 80.2
CC1(C)CC(=O)C(N=Nc2ccc3ncsc3c2)=C(O)C1	none
CCCCC(=O)NC(c1ccc([N+](=O)[O-])cc1)c1c(O)ccc2ccccc12 (stereo not given)	none
CC(c1nc2ccccc2[nH]1)n1c(-c2ccncc2)nc2ccccc21 (stereo not given)	none (no result: MITF TRPM1 inh, CF NFkB inh, KKLEB tox, Peg3 prom inh-1)
CSc1ncccc1C(=O)N1CCCC(Nc2ccc(C)c(C)c2)C1 (stereo not given)	none
O=c1[nH]c(SCc2ccccc2)nc2c1sc1ccccc12	none
O=C(N(c1ccccc1)c1ccccc1)N(c1ccccc1)c1ccccc1	none (no result: MITF TRPM1 inh)
O=C(CN1C(=O)c2ccccc2C1=O)Nc1cccc2cccnc12	none
O=C(Cn1cc(COc2ccccc2[N+](=O)[O-])nn1)c1ccc(O)cc1	none
NCCCNc1nc(N)c([N+](=O)[O-])c(NC2CCCCC2)n1	MITF TRPM1 inh 73.8, Peg3 prom inh-1 66.8, HIF-2a block 47.8 | Peg3 prom inh-2 80.0 | HIF-2a inh conf inactive | HIF-1a cs 99.5
CCn1cc(CNC(=O)c2ccc3nc(Cc4ccc(OC)cc4)oc3c2)cn1	none
CCn1nc(C)c(/C=N/NC(=O)Cn2cncn2)c1C	none (no result: MITF TRPM1 inh)
Cc1c(/C(O)=C2/C(=O)C(=O)N(Cc3cccnc3)C2c2ccccn2)cnn1-c1ccccc1 (stereo not given)	Peg3 prom inh-1 65.8, HIF-2a block 67.2 | Peg3 prom inh-2 59.0 | HIF-2a inh conf 52.1 | HIF-1a cs 55.6
